Results from publication PMC5540273 (PLoS ONE, 2017).

Tests used:
Settings in all cases: concentration: 1 μM, replicates: in singlicate; n = 1
[1] = system: MST1R
[2] = system: T1, MST1
T1 construct: gene STK4

[3] = system: T2, MST2
T2 construct: gene STK3

[4] = system: T3, MST3
T3 construct: gene STK24

[5] = system: MST4
[6] = system: MTOR
[7] = system: MUSK
[8] = system: MYLK2
[9] = system: MYLK4
[10] = system: MYLK
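Further: KINOMEscan kinase panel screen.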

Structure (SMILES) | %Inh [1] | %Inh [2] | %Inh [3] | %Inh [4] | %Inh [5] | %Inh [6] | %Inh [7] | %Inh [8] | %Inh [9] | %Inh [10]
Cn1cncc1C(=O)NC1CCN(c2ccnc(Nc3ccc(F)cc3)n2)C1 (centres unmarked) [GSK1379717] | 34% | 0% | 34% | 0% | 0% | 0% | 0% | 1% | 0% | 0%
COC(=O)C(NC(=O)NC1CCN(c2ccnc(Nc3ccc(F)cc3)n2)C1)c1ccccc1 (centres unmarked) [GSK1379712] | 35% | 0% | 28% | 3% | 0% | 31% | 12% | 10% | 13% | 12%
O=C(Nc1n[nH]c2nc(-c3cccs3)c(Br)cc12)C1CCCC1 [SB-743341] | 17% | 0% | 51% | 0% | 2% | 12% | 37% | 97.7% | 17% | 24%
O=C(Nc1n[nH]c2nc(-c3ccco3)c(Br)cc12)C1CCN(Cc2ccccc2)C1.O=C(O)[C@H](O)[C@@H](O)C(=O)O (centres unmarked) [SB-742034] | 7% | 0% | 46% | 13% | 9% | 0% | 0% | 89% | 25% | 3%
CCn1c(-c2c(N)noc2C)nc2cnccc21 [SB-737856] | 3% | 15% | 0% | 0% | 0% | 28% | 6% | 7% | 9% | 6%
